ELG1 DNA repair = ELG1-dependent DNA repair inhibition. HEK293T ELG1-luciferase reporter, luminescence, 16 h; DNA damage induced by 5-fluorouridine. Potency, µM (top dose mostly 46.1 µM), for the others: at the top dose activity change, negative = inhibition, hits mostly inhibitors. hit rate 2.3% among 330,000; note: % is set by controls: 0 for no effect and ±100 for the full control effect; nearly all actives have a fitted effect of over 55% in size
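5-Fluorouridine DNA damage + compound/DMSO, 2,000 cells/well, 16 h, 37 °C/5% CO2. ONE-Glo, 30 min RT, luminescence. Readout = decrease in reporter signal.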
SMN2 splice enh = SMN2 splice variant enhancement. HEK293 SMN2-luciferase splicing reporter, luminescence, 30-36 h. Potency, µM (top dose mostly 46.1 µM), for inactives: at the top dose activity change, positive = activation, most hits filed as activators. hit rate 2.8% among 210,000. AID 1458; note: % of control where 0% means no effect; nearly all actives have a fitted effect of over 55% in size
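qHTS luciferase splicing reporter: luminescence rises when SMN2 exon 7 is included in transfected HEK293 cells. Compound exposure lasted 30-36 h at 37C, with 4.5 mM final sodium butyrate as control, followed by a ONE-Glo read.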
FLuc counter = inhibits or activates purified firefly luciferase, miR-21 counter-screen; hit rate 6.9% among 360,000; P08659; purified FLuc, Km substrates, luminescence inhibition; Potency, µM (highest dose often 57.5 µM), for the others: at the top dose activity change, negative = inhibition, actives largely listed as inhibitors;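 note: plate controls were vehicle for no effect and reference inhibitor for full effect; nearly all actives have a fitted effect of over 55% in size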
Target sequence (P08659 whole entry, looked up): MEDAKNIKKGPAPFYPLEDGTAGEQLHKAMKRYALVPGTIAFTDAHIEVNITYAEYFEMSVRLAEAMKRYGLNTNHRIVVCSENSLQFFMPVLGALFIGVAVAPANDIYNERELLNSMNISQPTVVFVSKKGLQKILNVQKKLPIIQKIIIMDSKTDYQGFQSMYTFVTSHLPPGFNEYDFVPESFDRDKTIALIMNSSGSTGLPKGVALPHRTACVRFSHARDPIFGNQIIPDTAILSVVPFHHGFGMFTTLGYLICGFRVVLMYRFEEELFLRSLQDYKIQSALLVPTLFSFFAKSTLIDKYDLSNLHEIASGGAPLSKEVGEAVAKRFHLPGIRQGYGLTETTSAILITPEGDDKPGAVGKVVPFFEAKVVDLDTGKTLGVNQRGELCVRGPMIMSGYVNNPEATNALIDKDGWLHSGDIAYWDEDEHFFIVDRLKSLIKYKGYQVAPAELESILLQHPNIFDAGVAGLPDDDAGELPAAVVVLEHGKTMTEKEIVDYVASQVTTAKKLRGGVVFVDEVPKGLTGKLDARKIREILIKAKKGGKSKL
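Purified P. pyralis luciferase, 10 nM final, with Km-level 10 uM D-luciferin and 10 uM ATP in 50 mM Tris acetate pH 7.5, 10 mM Mg acetate, 0.01% Tween-20, 0.05% BSA; 6-point qHTS titration about 60 µM downward; luminescence read.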
Rab9 prom act = activates the Rab9 promoter; hit rate 2.8% among 320,000; Huh7 Rab9 promoter-luciferase reporter, luminescence, 24 h; Potency, µM (titrated, usually from 9.22 µM), for the others: at the highest dose activation, negative = inhibition, actives largely listed as activators; note: % of control where 0% means no effect; nearly all actives have a fitted effect of over 60% in size
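Quantitative HTS format; Huh7 Rab9-luciferase reporter cells (1500/well) receive compound 2 h post-plating, incubate 24 h at 37 °C, then get luciferase reagent for 10 min before luminescence reading.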
NPC1 promoter act = activates the NPC1 promoter; hit rate 2.4% among 320,000; Potency, µM (doses to about 9.22 µM), without a hit: at the top dose activation, usual class: activators; Huh7 NPC1 promoter luciferase reporter, 24 h; AID 485313; note: % of control where 0% means no effect; nearly all actives have a fitted effect of over 60% in size
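Compounds in DMSO were transferred onto Huh7 NPC1-luciferase reporter cells pre-incubated 2 h; after 24 h at 37 °C, Amplite reagent was dispensed and luminescence recorded 10 min later.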
ELG1 genotox = genotoxicity induction in ELG1-luciferase HEK293T cells | HEK293T ELG1-luciferase reporter, luminescence, 16 h | AID 504466 | hit rate 1.3% among 330,000 | Potency, µM (series often up to 46 µM), inactives show at the highest dose activity change, positive = activation, usual class: activators; note: % of control where 0% means no effect; nearly all actives have a fitted effect of over 60% in size
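Screening used a luciferase reporter fused to human ELG1 in HEK293T cells. Luminescence was read on a CCD plate imager after 16 hr exposure and 30 min ONE-Glo incubation.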
Active calls of the source: *; ? = inconclusive; nt = no result given; [ ] = dose if it differs, or a comment. In the library only some 9.3% were active in any assay of this set; here they are far more common. Calls come from the whole dose curve; as a rule, active = well fitted curve in the direction sought with a large enough effect; inconclusive = small, poorly fitted or top-dose-only effect, or another doubt; inactive = no such curve, though single readings can be large; an effect the other way counts as inactive or inconclusive. Potency is the fitted concentration of half-maximal effect.

SMILES	ELG1 DNA repair	SMN2 splice enh	FLuc counter	Rab9 prom act	NPC1 promoter act	ELG1 genotox
CCN1C(=O)CC(N2CCN(c3ccc(C(=O)c4ccccc4)cc3)CC2)C1=O (stereo unspecified)	nt	-13.6%	19µM*	nt	nt	nt
CCOCc1nnc(NC(=O)c2cccs2)s1	17.3%	14.4%	-12.8%	-1.2%	0.1%	0.9%
CC(=O)Nc1cccc(C(=O)/C=C/c2ccc(/C=C/C(=O)c3cccc(NC(C)=O)c3)cc2)c1	?	-68.3%	0.0%	-33.8%	-31.0%	-16.9%
O=C1/C(=C/N(C(=O)c2ccco2)c2ccc(Br)cc2)Sc2ccccc21	?	nt	0.338µM*	?	?	11.6µM*
CN(C)S(=O)(=O)c1cccc(NC(=O)COC(=O)COc2ccc(Br)cc2)c1	?	nt	-17.1%	-5.2%	-4.3%	0.3%
CCCCOC(=O)Nc1ccc(C(=O)OCCC)cc1	?	-11.1%	19µM*	5.9%	23.2%	?
O=C(NCCc1ccccc1)c1cnc(Cl)c(Cl)c1	?	nt	23.9µM*	14.0%	18.9%	13.3%
Cc1cc(NC(=O)c2ccc(NC(=O)CCS(=O)(=O)c3cccs3)cc2)ccc1Br	nt	15.8µM*	-1.9%	nt	nt	nt
Cc1ccc(S(=O)(=O)NCc2nc(-c3ccccc3)no2)cc1	-8.2%	nt	1.2%	0.3%	-3.4%	-4.0%
O=C(O)C1CCCCC1C(=O)NCCc1ccccc1 (stereo unspecified)	18.8%	7.7%	3.7%[2.3 µM]	0.8%	-3.1%	0.7%
CCOC(=O)Cc1csc(N/N=C\c2ccccc2OC)n1	13.3%	nt	10.7µM*	19.6%	25.9%	7.6%
CC(=O)Nc1cccc(C(=O)/C=C/c2cccs2)c1	6.5%	8.2%	13.5µM*	?	23.2%	0.3%
CCOC(=O)c1sc2nc3c(cc2c1N)COC(C)(CC)C3 (stereo unspecified)	?	10µM*	1.35µM*	0.794µM*	0.794µM*	?
CCOc1ccc(-c2cc(C(=O)O)c3ccccc3n2)cc1	?	11.2µM*	0.675µM*	1.58µM*	?	3.26µM*
O=C(Nc1ccc(Oc2cccnc2)cc1)c1ccccc1F	?	-1.3%	12µM*	2.82µM*	?	3.1%
O=C1[C@@H]2CSCN2C(=O)CN1Cc1ccccc1F	-1.9%	nt	0.4%	-5.3%	-0.3%	-1.5%
CCN(CC)S(=O)(=O)c1ccc(OC)c(NC(=O)c2cc3c(=O)n4ccccc4nc3s2)c1	23.2%	-4.4%	2.5%	-7.0%	-5.3%	7.9%
Cc1ccc(-c2noc(CNC(=O)c3ccc(C)c(Cl)c3)n2)cc1	nt	0.7%	-3.3%	nt	nt	nt
CCc1sc(C(=O)Nc2cccnc2)cc1Br	?	nt	10.7µM*	?	?	?
CCc1ccc(-c2ccc(C(=O)C(F)(F)F)[nH]2)cc1	?	?	2.13µM*	1.12µM*	2µM*	?
COc1cccc(OCc2cc(C(=O)N(Cc3nccn3C)C(C)C)no2)c1	0.0%	nt	-0.2%	0.0%	13.7%	-0.3%
Cc1[nH]c2ccccc2c1/C=C/c1nc2ccccc2c(=O)[nH]1	?	nt	2.39µM*	1.41µM*	3.16µM*	7.3µM*
O=C(Nc1cccc(Cl)c1)N1CCN(Cc2ccccc2)CC1	?	10µM*	15.1µM*	?	?	20.6µM*
O=C(O)c1ccc(-c2nc(-c3ccccc3Cl)cs2)cc1	?	17.8µM*	16.9µM*	?	?	?
CCOC(=O)c1cn(-c2nc(-c3ccc(Cl)c(Cl)c3)cs2)c2c(F)c(N3CCOCC3)c(F)cc2c1=O	?	-2.7%	-0.7%	-2.8%	-8.5%	0.5%
NC(=O)CC(NC(=O)Cc1ccc(Cl)cc1)c1ccc(NCC2CC2)c([N+](=O)[O-])c1 (stereo unspecified)	-0.5%	nt	1.1%	1.2%	-8.4%	5.5%
Clc1cccc(-c2ccc(C=Nc3ccc(N4CCOCC4)cc3)o2)c1	2.8%	-28.2%	10.7µM*	-11.4%	3.1%	3.1%
O=C(N/N=C/c1ccc(Cl)cc1Cl)c1n[nH]c2c1CCCC2	?	14.1µM*	?	13.6%	0.0%	?

Source: PubChem
